The nature of experiment [1]: qHTS assay to identify small molecule antagonists of the sonic hedgehog signaling (Shh) pathway (AID 1259369; calls by dose curve; further: nearly all actives have a fitted effect of over 45% in size; further: potency means the concentration at half of the fitted maximal effect). The gist of the method:
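NIH/3T3-derived 3T3Gli1-Luc cells with stably integrated Gli1-Luc reporter were preincubated 4hr at 37 C, then given compounds in DMSO plus Shh conditioned medium and incubated 24hr. Firefly luciferase luminescence read after 30min reagent at room temperature.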

A short description of experiment [2]: qHTS assay to identify small molecule agonists of the androgen receptor (AR) signaling pathway in the presence of an antagonist - cell viability counter screen (AID 1259379). Further: series mostly up to about 92 µM; nearly all actives have a fitted effect of over 25% in size. The procedure, abridged: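 MDA-kb2 human breast carcinoma cells (stable MMTV-luciferase, AR/GR responsive) were seeded 3,000 cells/well, pre-incubated 5 hr at 37C without CO2, then given 3.0uM nilutamide and compounds at 15 concentrations for 16 hr. Viability was read by CellTiter-Fluor fluorescence.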
(In general: Quantitative high-throughput screening tests each substance at several concentrations.)

Experiment [3] can be described thus: qHTS assay to identify small molecule agonists of the estrogen receptor beta (ER-beta) signaling pathway - cell viability counter screen (AID 1259380). Further: nearly all actives have a fitted effect of over 30% in size. The gist of the method: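 ER-beta-UAS-bla HEK293T cells in medium with 2% charcoal-stripped FBS were preincubated 6 hr at 37C, dosed with compound in DMSO for 16 hr, then after the bla read, CellTiter-Glo was added for 30 min at room temperature; luminescence recorded.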

Experiment [4] in a line: qHTS assay to identify small molecule antagonists of the estrogen receptor beta (ER-beta) signaling pathway - cell viability counter screen (AID 1259382). Further: series mostly up to about 92 µM; nearly all actives have a fitted effect of over 55% in size. The gist of the method:
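ER-beta-UAS-bla HEK293T cells (2,000/well, 2% charcoal-stripped FBS) were pre-incubated 6 hr at 37C, then given compound plus 1nM final 17-beta-estradiol for 16 hr. Viability was read in the same wells by CellTiter-Glo luminescence after 30 min at room temperature.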

The target in experiment [5] is Estrogen receptor (Homo sapiens) (UniProt P03372). Description: qHTS assay to identify small molecule agonists of the estrogen receptor alpha (ER-alpha) signaling pathway in the presence of an antagonist (AID 1259383; calls by dose curve; further: top concentration of the series differs between compounds; nearly all actives have a fitted effect of over 15% in size). The gist of the method: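 VM7Luc4E2 cells (endogenous full-length ER-alpha, 4×ERE-luciferase) were precultured 5 days in phenol red-free medium with 10% charcoal-stripped FBS, given 10.0nM ICI-182,780 (final), then treated with compounds at 15 concentrations for 22hr at 37C; luminescence read with ONE-Glo.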

The nature of experiment [6]: qHTS assay to identify small molecule agonists of the estrogen receptor alpha (ER-alpha) signaling pathway in the presence of an antagonist - cell viability counter screen (AID 1259386).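 Further: series mostly up to about 92 µM; cells exposed to compounds for 22 h at 37 °C before the viability read; nearly all actives have a fitted effect of over 30% in size.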 The procedure, abridged:
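VM7Luc4E2 cells (endogenous full-length ER-alpha, 4×ERE-luciferase) were held 5 days in phenol red-free medium with 10% charcoal-stripped FBS, plated, then given 10.0nM ICI-182,780 and compounds at 15 concentrations for 22hr at 37C; viability read by CellTiter-Fluor fluorescence.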

Experiment [7] has as its target Progesterone receptor (Homo sapiens) (UniProt P06401). Description: qHTS assay to identify small molecule agonists of the progesterone receptor (PR) signaling pathway (AID 1346784; calls by dose curve; further: nearly all actives have a fitted effect of over 30% in size). The procedure, abridged:
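Fluorescence from LiveBLAzer B/G FRET substrate cleavage (2 hr, RT) reported PR activation in PR-UAS-bla HEK 293T cells treated 16 hr at 37C/5% CO2 with compounds; medium contained 2% charcoal-stripped FBS.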

For experiment [8] the target is unchanged. Kind of experiment: qHTS assay to identify small molecule antagonists of the progesterone receptor (PR) signaling pathway (AID 1346795; active means well fitted inhibition curve with a large enough effect in the signal ratio in the repeat runs, not every such curve was filed as active; the % refers to the signal ratio). The procedure, abridged: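 Fluorescence intensity measured 2 hr after adding beta-lactamase FRET substrate to PR-UAS-bla HEK293T cells that had been co-treated 16 hr with compound and 1 nM R5020 (final concentration) in 2% charcoal-stripped FBS.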

The nature of experiment [9]: qHTS assay to identify small molecule antagonists of the progesterone receptor (PR) signaling pathway - cell viability counter screen (AID 1346798). Further: series mostly up to about 92 µM; nearly all actives have a fitted effect of over 50% in size. The gist of the method: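 CellTiter-Glo luminescence; PR-UAS-bla HEK293T, 3,000 cells/well; compound + R5020, 16 hr, 37C/5% CO2; 30 min RT before read.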
The nature of experiment [10]: qHTS assay to identify small molecule agonists of the progesterone receptor (PR) signaling pathway - cell viability counter screen (AID 1346799; calls by dose curve; further: nearly all actives have a fitted effect of over 45% in size). The procedure, abridged: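 In parallel with the beta-lactamase readout, cytotoxicity toward PR-UAS-bla HEK293T cells was measured by CellTiter-Glo luminescence following 16 hr compound incubation in 2% charcoal-stripped FBS medium.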

The nature of experiment [11]: qHTS assay to identify small molecule antagonists of the TGF-beta/Smad signaling pathway - cell viability counter screen (AID 1346824). Further: nearly all actives have a fitted effect of over 50% in size. The gist of the method:
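SBE-bla HEK 293T cells, incubated overnight, then compound plus 0.25 ng/mL TGF-beta1 (stock added) for 5 hr at 37 C. Viability was read in the same wells by CellTiter-Glo luminescence after 30 min at room temperature.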

Experiment [12] can be described thus: qHTS assay to identify small molecule agonists of the TGF-beta/Smad signaling pathway - cell viability counter screen (AID 1346829). Further: top concentration of the series differs between compounds; nearly all actives have a fitted effect of over 45% in size. The procedure, abridged:
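Here the cytotoxicity of library compounds is measured in SBE-bla HEK 293T cells treated for 5 hr, using CellTiter-Glo added to wells already read for the beta-lactamase reporter.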

A short description of experiment [13]: qHTS assay to identify small molecule agonists of the TGF-beta/Smad signaling pathway (AID 1346859; active means well fitted activation curve with a large enough effect in the signal ratio in the repeat runs, not every such curve was filed as active; the % refers to the signal ratio; further: series mostly up to about 77 µM). The gist of the method: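 After overnight seeding, SBE-bla HEK 293T cells are dosed with compounds in DMSO and kept 5 hr at 37 C, 5% CO2. LiveBLAzer-type FRET substrate is then applied for 2 hr at room temperature.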
Experiment [14] deals with Thyrotropin-releasing hormone receptor (Homo sapiens) (UniProt P34981). Kind of experiment: qHTS assay to identify small molecule antagonists of the thyrotropin-releasing hormone receptor (TRHR) signaling pathway (AID 1346877; active means well fitted inhibition curve with a large enough effect in the repeat runs, not every such curve was filed as active; further: series mostly up to about 51 µM). The procedure, abridged: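 TRHR-expressing HEK293 cells were seeded, cultured 18 h at 37 °C, then loaded with calcium dye for 2 h. Compounds were pre-incubated 5 min at room temperature before 1 nM TRH (final) was added, and kinetic fluorescence was recorded for 3 min.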

Experiment [15] shares this target. Kind of experiment: qHTS assay to identify small molecule agonists of the thyrotropin-releasing hormone receptor (TRHR) signaling pathway (AID 1346891; calls by dose curve; further: series mostly up to about 58 µM). The gist of the method: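 Compounds were tested as agonists at 15 concentrations, in triplicate, on TRHR-Hek293 cells; calcium-sensitive dye fluorescence was recorded for 3 min following addition.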
The nature of experiment [16]: qHTS assay to identify small molecule agonists or antagonists of the thyroid stimulating hormone receptor (TSHR) signaling pathway - wild type cell line counter screen (AID 1259384; calls by dose curve). The gist of the method: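 Wild-type Hek293 cells, 800/well, 18 h at 37C, then compound with Ro20-1724 for 30 min RT. cAMP by HTRF (cAMP-d2/anti-cAMP cryptate), 1 h RT, fluorescence read. 15 concentrations, triplicates.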

Experiment [17] addresses Thyrotropin receptor (Homo sapiens) (UniProt P16473). Description: qHTS assay to identify small molecule antagonists of the thyroid stimulating hormone receptor (TSHR) signaling pathway (AID 1259385; calls by dose curve; further: nearly all actives have a fitted effect of over 20% in size). The gist of the method: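 TSHR-HEK293 cells (800/well) plated 18 h, then compounds with Ro20-1724 and TSH at 1.5 ng/mL final, 30 min at room temperature. cAMP quantified by HTRF (cAMP-d2/anti-cAMP-cryptate, 1 h); 15 concentrations in triplicate.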

In experiment [18] the target is Androgen receptor (Homo sapiens) (UniProt P10275). Kind of experiment: qHTS assay to identify small molecule agonists of the androgen receptor (AR) signaling pathway in the presence of an antagonist (AID 1259381; calls by dose curve; further: nearly all actives have a fitted effect of over 15% in size). The gist of the method:
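MDA-kb2 human breast carcinoma cells carrying an MMTV-luciferase reporter (AR- and GR-responsive) were treated with compounds at 15 concentrations plus 3.0uM final nilutamide for 16hr at 37C without CO2; luminescence was read after ONE-Glo addition.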

The target of experiment [19] is Estrogen receptor beta (Homo sapiens) (UniProt Q92731). Kind of experiment: qHTS assay to identify small molecule antagonists of the estrogen receptor beta (ER-beta) signaling pathway (AID 1259378; active means well fitted inhibition curve with a large enough effect in the signal ratio in the repeat runs, not every such curve was filed as active; the % refers to the signal ratio). The gist of the method: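 ER-beta-UAS-bla HEK293T cells in 2% charcoal-stripped FBS medium treated with compound plus 1nM final 17-beta-estradiol for 16 hr at 37C. Beta-lactamase reporter read by FRET substrate fluorescence after 2 hours at room temperature.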

These results are taken from PubChem BioAssay (Tox21).

Unmarked numbers belong to inactive results. Results filed as inconclusive are left out. Activity calls are given as the source filed them. Unless noted, the call rests on the fitted dose curve; in most records, active means well fitted curve in the direction sought with a large enough effect in the repeat runs; inconclusive means weak or mixed curves; inactive means no such curve, though single readings can be large; an effect the other way counts as inactive or inconclusive.

Sequence of Progesterone receptor (Homo sapiens) (P06401 whole entry, looked up): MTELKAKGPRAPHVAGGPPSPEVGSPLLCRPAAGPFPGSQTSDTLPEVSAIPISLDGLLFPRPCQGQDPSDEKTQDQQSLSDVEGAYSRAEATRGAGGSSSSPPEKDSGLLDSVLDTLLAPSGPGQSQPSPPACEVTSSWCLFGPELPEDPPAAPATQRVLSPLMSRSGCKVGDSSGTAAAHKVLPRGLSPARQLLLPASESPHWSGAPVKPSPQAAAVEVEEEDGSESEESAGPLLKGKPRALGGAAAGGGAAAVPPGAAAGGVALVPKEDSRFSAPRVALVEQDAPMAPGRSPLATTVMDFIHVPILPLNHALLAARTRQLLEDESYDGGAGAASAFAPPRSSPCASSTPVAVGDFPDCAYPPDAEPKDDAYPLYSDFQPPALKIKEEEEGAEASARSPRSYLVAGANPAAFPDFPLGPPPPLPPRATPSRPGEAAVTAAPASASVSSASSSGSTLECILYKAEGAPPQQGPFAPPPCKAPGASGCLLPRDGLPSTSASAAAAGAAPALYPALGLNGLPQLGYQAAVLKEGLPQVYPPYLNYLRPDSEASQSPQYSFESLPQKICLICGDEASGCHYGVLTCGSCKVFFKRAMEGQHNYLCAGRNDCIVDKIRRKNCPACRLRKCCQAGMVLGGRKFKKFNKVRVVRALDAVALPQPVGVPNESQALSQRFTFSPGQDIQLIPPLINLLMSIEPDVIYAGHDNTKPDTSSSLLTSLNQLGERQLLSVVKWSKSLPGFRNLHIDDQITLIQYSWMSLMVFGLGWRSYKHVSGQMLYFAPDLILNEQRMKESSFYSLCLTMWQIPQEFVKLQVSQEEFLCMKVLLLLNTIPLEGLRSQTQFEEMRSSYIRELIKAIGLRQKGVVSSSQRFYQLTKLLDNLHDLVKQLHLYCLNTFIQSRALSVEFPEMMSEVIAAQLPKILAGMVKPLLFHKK
Sequence of Thyrotropin-releasing hormone receptor (Homo sapiens) (P34981 whole entry, looked up): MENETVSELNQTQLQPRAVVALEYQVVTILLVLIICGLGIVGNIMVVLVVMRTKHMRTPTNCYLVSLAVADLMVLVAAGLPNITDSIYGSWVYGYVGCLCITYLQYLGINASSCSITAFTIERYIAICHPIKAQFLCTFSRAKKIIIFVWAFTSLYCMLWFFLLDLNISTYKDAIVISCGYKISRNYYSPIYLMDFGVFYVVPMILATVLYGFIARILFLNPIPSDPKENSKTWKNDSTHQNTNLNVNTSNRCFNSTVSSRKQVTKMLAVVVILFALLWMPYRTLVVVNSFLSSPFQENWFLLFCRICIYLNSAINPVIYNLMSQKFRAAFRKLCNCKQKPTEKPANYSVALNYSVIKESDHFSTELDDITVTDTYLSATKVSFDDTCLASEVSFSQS
Sequence of Estrogen receptor (Homo sapiens) (P03372 whole entry, looked up): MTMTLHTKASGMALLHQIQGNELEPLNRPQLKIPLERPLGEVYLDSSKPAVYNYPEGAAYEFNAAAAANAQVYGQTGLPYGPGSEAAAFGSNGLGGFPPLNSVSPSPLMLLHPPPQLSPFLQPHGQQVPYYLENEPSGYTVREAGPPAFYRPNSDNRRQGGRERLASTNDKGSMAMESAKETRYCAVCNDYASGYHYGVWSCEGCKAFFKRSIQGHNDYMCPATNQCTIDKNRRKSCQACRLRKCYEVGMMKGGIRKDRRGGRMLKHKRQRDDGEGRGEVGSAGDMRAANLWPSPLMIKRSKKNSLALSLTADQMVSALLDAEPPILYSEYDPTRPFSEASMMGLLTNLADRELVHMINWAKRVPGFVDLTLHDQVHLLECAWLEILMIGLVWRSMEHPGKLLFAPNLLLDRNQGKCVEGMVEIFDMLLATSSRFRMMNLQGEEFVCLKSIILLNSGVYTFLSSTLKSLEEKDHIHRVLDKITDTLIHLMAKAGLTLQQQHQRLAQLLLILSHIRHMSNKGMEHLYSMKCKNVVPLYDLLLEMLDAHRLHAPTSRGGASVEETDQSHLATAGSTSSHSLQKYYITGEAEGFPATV
Sequence of Thyrotropin receptor (Homo sapiens) (P16473 whole entry, looked up): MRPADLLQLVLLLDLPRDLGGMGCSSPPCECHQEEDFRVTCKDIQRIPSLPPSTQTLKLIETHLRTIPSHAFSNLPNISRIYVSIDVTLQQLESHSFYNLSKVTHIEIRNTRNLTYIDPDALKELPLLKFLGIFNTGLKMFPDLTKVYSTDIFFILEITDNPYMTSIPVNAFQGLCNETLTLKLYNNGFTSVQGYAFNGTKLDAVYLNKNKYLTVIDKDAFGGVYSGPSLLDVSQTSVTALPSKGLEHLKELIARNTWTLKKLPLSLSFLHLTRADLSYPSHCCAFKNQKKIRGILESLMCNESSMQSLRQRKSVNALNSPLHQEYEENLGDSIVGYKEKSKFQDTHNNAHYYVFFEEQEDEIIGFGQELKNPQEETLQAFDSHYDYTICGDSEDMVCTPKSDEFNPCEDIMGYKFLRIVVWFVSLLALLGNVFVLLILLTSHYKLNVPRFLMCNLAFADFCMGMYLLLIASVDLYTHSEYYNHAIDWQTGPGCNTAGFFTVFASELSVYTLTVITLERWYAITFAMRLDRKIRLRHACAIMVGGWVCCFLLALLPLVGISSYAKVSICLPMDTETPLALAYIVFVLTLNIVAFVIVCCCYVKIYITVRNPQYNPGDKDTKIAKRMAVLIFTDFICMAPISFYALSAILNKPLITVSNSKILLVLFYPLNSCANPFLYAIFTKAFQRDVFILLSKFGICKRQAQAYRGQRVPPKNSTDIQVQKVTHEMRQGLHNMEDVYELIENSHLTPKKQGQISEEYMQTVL
Sequence of Androgen receptor (Homo sapiens) (P10275 whole entry, looked up): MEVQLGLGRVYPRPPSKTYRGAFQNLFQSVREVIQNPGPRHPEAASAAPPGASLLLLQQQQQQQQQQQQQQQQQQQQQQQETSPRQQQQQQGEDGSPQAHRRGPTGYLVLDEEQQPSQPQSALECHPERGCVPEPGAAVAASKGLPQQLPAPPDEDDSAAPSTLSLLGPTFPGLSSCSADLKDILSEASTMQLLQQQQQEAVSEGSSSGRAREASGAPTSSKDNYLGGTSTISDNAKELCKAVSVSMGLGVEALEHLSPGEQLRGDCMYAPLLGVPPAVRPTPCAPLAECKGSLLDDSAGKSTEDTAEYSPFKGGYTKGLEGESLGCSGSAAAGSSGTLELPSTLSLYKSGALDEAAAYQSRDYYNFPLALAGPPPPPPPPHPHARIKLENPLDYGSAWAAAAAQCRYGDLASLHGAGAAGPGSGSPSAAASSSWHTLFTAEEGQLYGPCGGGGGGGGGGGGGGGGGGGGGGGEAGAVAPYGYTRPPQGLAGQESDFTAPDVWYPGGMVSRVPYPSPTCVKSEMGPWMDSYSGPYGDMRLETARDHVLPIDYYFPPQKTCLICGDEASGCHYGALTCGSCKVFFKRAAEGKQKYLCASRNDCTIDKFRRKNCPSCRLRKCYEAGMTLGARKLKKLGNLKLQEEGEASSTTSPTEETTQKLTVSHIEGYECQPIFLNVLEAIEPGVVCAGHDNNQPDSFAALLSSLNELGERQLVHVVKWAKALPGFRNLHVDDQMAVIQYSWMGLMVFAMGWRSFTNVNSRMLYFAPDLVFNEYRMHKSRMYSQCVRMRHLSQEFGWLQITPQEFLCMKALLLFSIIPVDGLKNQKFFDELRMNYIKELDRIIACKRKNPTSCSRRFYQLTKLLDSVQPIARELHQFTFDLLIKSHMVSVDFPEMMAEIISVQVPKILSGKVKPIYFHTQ
Sequence of Estrogen receptor beta (Homo sapiens) (Q92731 whole entry, looked up): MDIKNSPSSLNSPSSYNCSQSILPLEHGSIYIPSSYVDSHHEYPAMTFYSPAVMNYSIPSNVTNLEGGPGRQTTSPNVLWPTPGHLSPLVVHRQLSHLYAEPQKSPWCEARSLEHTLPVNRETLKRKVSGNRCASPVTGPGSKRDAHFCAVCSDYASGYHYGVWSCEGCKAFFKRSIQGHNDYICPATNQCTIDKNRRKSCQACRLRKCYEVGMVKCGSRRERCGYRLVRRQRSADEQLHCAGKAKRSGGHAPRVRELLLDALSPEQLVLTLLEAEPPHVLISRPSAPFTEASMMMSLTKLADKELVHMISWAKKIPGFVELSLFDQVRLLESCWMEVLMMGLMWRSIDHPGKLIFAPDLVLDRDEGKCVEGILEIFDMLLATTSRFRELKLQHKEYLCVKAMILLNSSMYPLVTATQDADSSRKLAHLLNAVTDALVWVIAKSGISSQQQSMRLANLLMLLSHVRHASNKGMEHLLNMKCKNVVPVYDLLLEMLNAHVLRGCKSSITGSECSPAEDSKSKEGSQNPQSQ

Take `CNC(=O)CN(CCN(CCN(CC(=O)[O-])CC(=O)NC)CC(=O)[O-])CC(=O)[O-].O.[Gd+3]`: the Potency entry in experiment [1], in [2], in experiment [3], in experiment [4], in [5] and in [6] was “inactive” each time. Moreover, the Potency entry in [7], in [8], in experiment [9], in experiment [10], in experiment [11] and in [13] was “inactive” in each case. In addition, the Potency entry in experiment [15] is “inactive”. Besides, the outcome in experiment [12] and in experiment [14] was inactive.
Consider `Cc1ccc(C(C)OC(=O)C2(C)CCC(C(=O)O)C2(C)C)cc1` (stereo unspecified), for which the Potency result in experiment [1], in experiment [2], in experiment [3], in experiment [4], in experiment [16] and in [17] was “inactive” throughout. Moreover, the Potency result in [6], in [7], in experiment [8], in experiment [9], in experiment [10] and in experiment [11] was “inactive” throughout. Further, the Potency entry in experiment [13] was “inactive”. Also, the call in experiment [12] was inactive.
As for `CCCCCCCCCCCC(=O)OC[C@@H](O)[C@H]1OC[C@H](OCCO)[C@H]1OCCO`, the Potency entry in experiment [1], in experiment [2], in experiment [3], in experiment [4], in [5] and in experiment [16] was “inactive” in each case. In addition, the Potency result in experiment [17], in experiment [6], in experiment [8], in [9], in experiment [10] and in experiment [11] was “inactive” in each case. Besides, the Potency result in experiment [13] and in [15] was “inactive” each time. The molecule was classed as inactive in [12] and in experiment [14].
Take `O=CC1CC=CCC1` (stereo unspecified): the Potency result in experiment [1], in [2], in experiment [3], in [18], in experiment [4] and in experiment [5] was “inactive” throughout. The Potency result in [16], in [17], in [6], in experiment [7], in [8] and in [9] was “inactive” throughout. The Potency entry in [10], in experiment [11], in experiment [13] and in [15] was “inactive” in each case. The molecule was classed as inactive in experiment [12] and in experiment [14].
Consider `COc1ccc(-c2nc3ccc(C4=NNC(=O)CC4C)cc3[nH]2)cc1` (stereo unspecified), for which the Potency in [1] was 8.41 µM (active). Also, the Potency entry in experiment [2], in [3], in experiment [18], in experiment [4], in [5] and in experiment [16] was “inactive” each time. The Potency result in [6], in experiment [7], in experiment [11], in experiment [13] and in [15] was “inactive” each time. The call in [12] and in experiment [14] was inactive.
As for `CC1=CC=C(C(C)C)CC1`, the Potency entry in experiment [1], in experiment [2], in [3], in experiment [4], in experiment [5] and in experiment [6] was “inactive” in each case. The Potency entry in [8], in experiment [9], in experiment [10], in experiment [11] and in experiment [13] was “inactive” throughout. Besides, the molecule was called inactive in [12].
For the molecule `CCOC(=O)c1cccnc1`, the Potency entry in experiment [1], in experiment [19], in [3], in experiment [4], in experiment [5] and in experiment [16] was “inactive” in each case. Further, the Potency entry in experiment [17], in experiment [6], in experiment [7], in experiment [8], in experiment [9] and in [10] was “inactive” throughout. The Potency entry in [11], in experiment [13] and in experiment [15] was “inactive” each time. The result in experiment [12] and in experiment [14] was inactive.
